Measurements reported in PubChem BioAssay AID493192 (National Center for Advancing Translational Sciences (NCATS), 2011).
Inconclusive results are not listed. Activity calls are given as the source filed them. Calls come from the whole dose curve; as a rule, active = well fitted activation curve with a large enough effect; inconclusive = small, poorly fitted or top-dose-only effect; inactive = no such curve, though single readings can be large or run the other way.

assay: qHTS Assay for Identifying a Potential Treatment of Ataxia-Telangiectasia: Hit Validation; details: Ataxia-telangiectasia cell-based hit validation qHTS, in ATM-null A-T patient fibroblasts; series mostly up to 76.9 µM; activity change, positive = activation: at the top concentration;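 note: phospho-KAP1 level by AlphaLISA as a proxy for ATM-like kinase activity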; for activity change, positive = activation: 0% is about no effect
Summary of the method: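 KAP-1 phosphorylation was read by AlphaLISA as a measure of ATM-like activity in ATM-null F2112 fibroblasts. Compounds spanned up to 76.7 uM final, with 60 min exposure at 37C and a 6 hr detection incubation at 25C.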
Potency is the fitted concentration of half-maximal effect.

Row | Compound | activity change, positive = activation | Potency
1 | N#Cc1c2c(c(-n3cnc4ccccc43)n3c1nc1ccccc13)CCC2 | -17.4% (inactive) | 
2 | COc1ccc(-c2cc(C(F)(F)F)c(C#N)c(SCC(=O)O)n2)cc1OC | -6.83% (inactive) | 
3 | O=C(CCCC(=O)N1CCCC1)N1CCCC1 | 8.68% (inactive) | 
4 | N=c1ccn(Cc2ccc([N+](=O)[O-])cc2)cc1 | 9.64% (inactive) | 
5 | COc1cc(C(=O)NCCC(=O)NCCCN2CCCCC2)cc(OC)c1OC | 22.5% (inactive) | 
6 | C[C@@H]1Cc2c(O)c(O)cc(O)c2C(=O)O1 | -17.1% (inactive) | 
7 | CNC(=O)c1ccc(-c2sc3nc(N4CCOCC4)c4c(c3c2N)CC(C)(C)OC4)o1 |  | 29.2 µM (active)
8 | S=c1[nH]nc(Cn2c(-c3ccccn3)nc3ccccc32)n1-c1ccc2c(c1)OCCO2 | 3.21% (inactive) | 
9 | CC(=O)Nc1ccc(NC2=C(Cl)C(=O)c3ccccc3C2=O)cc1 | 3.61% (inactive) | 
10 | COc1ccc(C(=O)CSc2nc3ncccc3[nH]2)cc1OC | 1.61% (inactive) | 
11 | CC(=O)Nc1ccc(NC(=O)CSc2nnnn2-c2ccc(F)cc2)cc1 | 29.4% (inactive) | 
12 | COC(=O)c1cccc2c1-c1ccccc1/C2=N\NC(N)=O | 14.2% (inactive) | 
13 | COc1ccc(N(C)S(=O)(=O)c2cccc(C(=O)OCC(=O)NCc3ccccc3OC)c2)cc1 | 37.1% (inactive) | 
14 | O=C(Nc1cccc([N+](=O)[O-])c1)N1CCCc2ccccc21 | -2.8% (inactive) | 
15 | COc1cc(/C=C2\SC(=S)N(C(C(=O)O)c3ccccc3)C2=O)ccc1O (stereo unspecified) | -1.74% (inactive) | 
16 | CCCN1C2CCCC1CC(NC(=S)Nc1cccc(C)c1C)C2 (stereo unspecified) | 10.4% (inactive) | 
17 | O=C(OCCc1cc2ccccc2c(=O)o1)c1cccc(Br)c1 | -10% (inactive) | 
18 | CCOC(=O)c1cccc(N2C(=O)C3C4C=CC(CC4)C3C2=O)c1 (stereo unspecified) | 13.3% (inactive) | 

Row | Compound | activity change, positive = activation | Potency
19 | C=Cc1c(C)c2cc3[nH]c(cc4nc(cc5nc(cc1[nH]2)C(C)=C5CCC(=O)O)C(CCC(=O)O)=C4C)c(C)c3C=C | 21.5% (inactive) | 
20 | COc1cc(CCC(C)NCc2ccccc2)ccc1O (stereo unspecified) | 6.99% (inactive) | 
21 | CCCc1nn(C)c(C(=O)Nc2ccc(C(C)(C)C)cc2)c1Cl | 18.9% (inactive) | 
22 | CC1CC(C)CN(S(=O)(=O)c2ccc(C(=O)NCCCn3ccnc3)cc2)C1 (stereo unspecified) | -8.33% (inactive) | 
23 | C=CCSc1nc2ccccc2n1C(=O)/C=C/c1cc(OC)c(OC)c(OC)c1 |  | 26 µM (active)
24 | N#Cc1c(-c2ccccc2)cc(-c2ccccc2)[nH]c1=O | -11.2% (inactive) | 
25 | N#CCN1C(=O)C(=O)N(Cc2cccc(Cl)c2)C1=O | 0% (inactive) | 
26 | COc1cccc(CNCc2ccc(OC)c3ccccc23)c1OC | 6.29% (inactive) | 
27 | CN(C)C(=O)CN(C)S(=O)(=O)c1ccc(Cl)cc1 | -10.1% (inactive) | 
28 | COc1ccccc1Nc1nc(NCCCN(C)C)nc(N)c1[N+](=O)[O-] | 19.3% (inactive) | 
29 | Cc1ccc(OCC(=O)N(Cc2cccs2)C2CCS(=O)(=O)C2)cc1C (stereo unspecified) | 21.7% (inactive) | 
30 | O=C1NC(=Nc2ccccc2)CS1 | 12.2% (inactive) | 
31 | CNC(=S)N(CCc1c(C)[nH]c2ccc(Cl)cc12)Cc1cccnc1 | -16.7% (inactive) | 
32 | COC(=O)N/N=C/c1ccccc1OCCOc1ccc(OC)cc1 | 14.9% (inactive) | 
33 | C(=N\Nc1ccccn1)/c1c[nH]c2ccccc12 | 5.21% (inactive) | 
34 | CC(C)(CO)NC(=O)c1ccc2c(c1)C(=O)c1ccccc1-2 | -9.44% (inactive) | 
35 | COc1ccccc1C1CCN(C(=O)c2ccc(Cl)cc2)CC1 | 11.6% (inactive) | 
36 | O=C(Nc1cnn(C23CC4CC(CC(C4)C2)C3)c1)c1cnn2cccnc12 | -6.29% (inactive) | 
